The sample as a whole holds a higher share of hits than the screen did.
KDM5B inh: KDM5B demethylase inhibition | Q9UGL1 | KDM5B demethylase, FDH-coupled NADH fluorescence (FDH is formaldehyde dehydrogenase) | Potency, µM (doses to about 57.7 µM), hits mostly inhibitors | 220,000 compounds, 2.6% hits | AID 1347165; active = well fitted inhibition curve with a large enough effect; also: 0% is about no effect; nearly all actives have a fitted effect of over 70% in size
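KDM5BΔAP (200 nM final) in 50 mM HEPES pH 7.5, 0.01% Tween-20 was preincubated 10 min at RT with compound over a concentration range. Substrate mix (H3K4me3 12.5 µM, α-KG 25 µM, Fe²⁺, ascorbate, NAD⁺, FDH) was added, and NADH fluorescence change over 30 min gave dose-response curves.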
Starred values were filed as active, the others as inactive; i = inactive; ! = not active in a repeat. Potency is read from the fitted curve at half-maximal effect.

SMILES | KDM5B inh
COc1ccc(NC(=O)C2CCN(c3cnccn3)CC2)cc1OC | i
COC(=O)c1ccccc1NC(=O)N1CCN(Cc2nc(-c3ccc(C)cc3)oc2C)CC1 | i
CCc1ccc(C(=O)CSc2n[nH]c(C(C)C)n2)cc1 | i
COc1ccc(-c2noc([C@@H]3CCCN3C(=O)CCc3ccccc3)n2)cc1OC | 28µM*
CS(=O)(=O)N1C[C@@H]2OCC(=O)N(Cc3ccccc3)[C@@H]2C1 | i
COCC(=O)NC[C@H]1O[C@@H](CC(=O)N2CCN(c3ccccc3)CC2)[C@H](O)[C@@H]1O | i
c1coc(-c2nc3ncccc3[nH]2)c1 | 32µM*!
COCCCNc1ccc2nnc(-c3ccc(C)cn3)n2n1 | 40µM*
O=C(c1ccoc1)N1CCC(Oc2cccnc2)C1 (stereo not given) | i
S=C(Nc1ccc(Cl)c(Cl)c1)NC1CC1 | i
O=C1c2cnc(-c3cc(F)cc(F)c3)nc2OCCN1Cc1ccc(F)cc1F | i
CCCN(C(=O)c1cn(C)c(=O)c2cc(OC)c(OC)cc12)c1cccc(C)c1 | i
Cc1cc(NC(=O)CNc2cc(S(=O)(=O)N3CCCCC3)ccc2Oc2ccccc2)no1 | i
CCCCn1c(=O)[nH]c(=O)c2c1nc(CSc1nnnn1-c1ccc(C)cc1C)n2CC | i
O=C(N[C@H]1CCN2C(=O)c3cc(Br)ccc3NC(=O)[C@@H]2C1)c1ccco1 | i
CN(C(=O)COC(=O)c1ccc(F)c(Cl)c1)c1ccc(F)cc1 | i
O=C(c1ccccc1)N1CC2(CCCN2C2COC2)Cc2ccccc21 (stereo not given) | i
Cc1oc(-c2ccccc2)nc1CN1CCNC(=O)C1 | i
Cc1ncc(-c2c(-c3ccccc3)ncn2CC(c2ccco2)N2CCCC2)[nH]1 (stereo not given) | 25µM*
COc1ccc(C(=O)N2CCCC3(C2)C(=NC2CCCCC2)NC(=O)N3c2cccnc2)cc1 (stereo not given) | i
COc1cccc(CN2CCn3c(nnc3[C@@H]3C[C@@H](O)CN3Cc3cccnc3)C2)c1 | i
CN(C)CCCOC(=O)c1ccc(C(C)(C)C)cc1 | i
O=C(c1ccc(N2CC3CC(C2)[C@H]2CCCC(=O)N2C3)nc1)N1CCC(Cc2ccccc2)CC1 (stereo not given in full) | 32µM*
C=CCNC(=O)COCC(=O)O | i
O=C(CCSc1ccc(Cl)cc1)Nc1ccc(CSc2ccccc2)cc1 | i
SMILES | KDM5B inh
Cc1cc(C(=O)NCc2cccnc2)c(C)s1 | i
Cc1ccc(CNC(=O)Nc2cccnc2)s1 | i
Fc1ccc(-c2cnc3n[nH]c(-c4ccccc4)c3n2)cc1 | 32µM*
CN(C)S(=O)(=O)c1ccc(-c2nc(C#N)c(N3CCN(c4ccccc4)CC3)o2)cc1 | i
CN1CC(=O)N(c2ccccc2)Cc2c(NCCCc3ccccc3)ncnc21 | i
CC(C)c1ccc(NC(=O)NCC(O)c2ccccc2F)cc1 (stereo not given) | i
NC(=O)CO[C@@H]1CO[C@H]2[C@@H]1OC[C@@H]2NC(=O)Nc1ccccc1 | i
Cc1nc(CN2Cc3nc(-c4ccccc4)ccc3OCC2=O)cs1 | i
CN1CCc2c([nH]c3ccccc23)C12CCN(C(=O)c1cc(CN3CCOCC3)on1)CC2 | i
CN(C)Cc1ccc(CNC(=O)c2nccnc2N)cc1 | i
CC(C)C(=O)N1CCC(Oc2cccc(F)c2)C1 (stereo not given) | i
NC(=O)C1CN(CC(=O)Nc2ccccc2Sc2ccc(Cl)cc2)c2ccccc2O1 (stereo not given) | i
COC(=O)c1ccc(COC(=O)c2oc3ccccc3c2C)o1 | i
CCOC(=O)N1CCC(COc2ccc3c(cnn3CCC(=O)O)c2)CC1 | i
O=C(c1cccc(C(F)(F)F)c1)N1CCCC(C(=O)N2CCCCCC2)C1 (stereo not given) | i
CCOc1ccc(N(C(=O)c2cc(OC)c(OC)c(OC)c2)C2C=CS(=O)(=O)C2)cc1 (stereo not given) | i
CN(C)c1ncc2c(n1)C(C)(C(=O)Nc1ccc(Cl)cc1)CCC2 (stereo not given) | 35µM*
Cc1ccc(-c2cc3c(=O)n(CCNC(=O)Cc4ccccc4Cl)ccn3n2)c(C)c1 | i
O=C(c1cccnc1)N1CCN(c2nnc3ccc(Cl)cn23)CC1 | 16µM*
Cc1cc(C)c(OCC(=O)N2CCC(NC(=O)c3ccccc3)CC2)c(C)c1 | i
CCOc1ccc(NS(=O)(=O)c2ccc(Cl)c(C(=O)Nc3ccc4oc(C)nc4c3)c2)cc1 | i
Cc1cc(C)c(S(=O)(=O)Nc2ccc(Cl)cn2)cc1Br | i
CC1CCCC(C)N1NC(=S)NCc1ccccc1 (stereo not given) | i
Cn1c(=O)c2c(ncn2CC(=O)Nc2ccc(N3CCCCC3)cc2)n(C)c1=O | i
Cc1nc(SCc2coc(-c3cccc(F)c3)n2)n[nH]1 | i
CCCCN(C)C(=O)CSc1nc2ccsc2c(=O)n1-c1cc(F)cc(F)c1 | i
Cc1cc2nc(-c3cccc(NC(=O)c4cccnc4)c3C)oc2cc1C | i
